KCNQ2 inh: inhibitors of rat KCNQ2 potassium channel | O88943 | CHO-K1 KCNQ2, FluxOR thallium flux, 20 min; stronger effect = lower value | B-score at 10 µM | hit rate 1.1% among 310,000;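 active = fluorescence ratio B-score at most minus 3 library SDs, with starting brightness B-score within 2 library SDs, cut at about -5.5 in these data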
KCNQ2 enhance: enhances the rat KCNQ2 potassium channel. B-score at 10 µM. O88943. AID 2239. hit rate 0.54% among 310,000. CHO-K1 KCNQ2, FluxOR thallium flux fluorescence; stronger effect = higher value;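 active = fluorescence ratio B-score at least 3 SD of library B-scores, with initial fluorescence B-score within 3 of them, cut at about 5.3 in these data; same plate scores as AID 2156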;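 note: B-score of peak minus minimum over baseline fluorescence ratio after K+ and Tl+ stimulus; positive B-score means potentiation of KCNQ2 with more thallium influx and brighter signal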
KCNQ2 block conf: confirmation of rat KCNQ2 potassium channel inhibitors | shares compounds with KCNQ2 inh | KCNQ2-expressing cells, thallium flux, inhibition; stronger effect = lower value | activity change, negative = inhibition, % at 10 µM | hit rate 57% among 1,000 | AID 493025
KCNQ1 spec: KCNQ2 inhibitor that also affects human KCNQ1 channel; shares compounds with KCNQ2 inh; KCNQ1-expressing cells, FluxOR thallium flux fluorescence; stronger effect = lower value; activity change, negative = inhibition, % at 10 µM; hit rate 15% among 1,000;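 active = activity change at least 3 SD of negative controls below their mean in both duplicate wells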;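 note: CHO cells stably transfected with KCNQ1 and depolarized by potassium stimulus; peak minus minimum fluorescence over baseline after thallium addition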
CHO Tl ctr: KCNQ2 inhibitor counter-screen hit in parental CHO cells | hit rate 14% among 1,000 | activity change, % at 10 µM | shares compounds with KCNQ2 inh | thallium flux counter-screen; stronger effect = lower value
KCNQ2 inh confirm: blocks rat KCNQ2 current in automated patch clamp | shares compounds with KCNQ2 inh | KCNQ2-expressing cells | calls only at 10 µM | hit rate 49% among 550 | AID 588531
A number is an active result; . = inactive; / = no result shown; + = active, no number. Only some compounds are listed: those with a hit (about 1.6% of all), similar ones and a draw of the others. Unless noted, the rule behind the calls is not given here.

SMILES | KCNQ2 inh | KCNQ2 enhance | KCNQ2 block conf | KCNQ1 spec | CHO Tl ctr | others
COc1ccc(/C(N)=N/OC(=O)CSc2ccc(C)cc2)cc1OC | -9.2 | . | . | . | .
Cc1ccc(C(=O)NCC(c2ccco2)N2CCc3ccccc3C2)cc1C (stereo not given) | -8.8 | . | -28% | . | .
COC(=O)c1ccc(C(=O)NN)cc1 | . | / | / | / | /
COc1ccc2cc(OCC(=O)NNC(=O)Nc3ccc(C(C)=O)cc3)ccc2c1 | . | . | / | / | /
CCC(C(=O)Nc1ccccc1N1CCCC1)c1ccccc1 (stereo not given) | -7.2 | . | -36% | . | . | KCNQ2 inh confirm=+
COc1ccc(NC(=O)CSc2nc3ccsc3c(=O)n2CCCCCC(=O)O)cc1 | . | / | / | / | /
O=C(c1c[nH]c(C(=O)C(Cl)(Cl)Cl)c1)c1ccc(F)cc1F | . | / | / | / | /
O=C(O)c1cnc(-c2ccccc2)nc1Oc1ccc(Cl)cc1 | -7.5 | . | -20% | . | . | KCNQ2 inh confirm=+
Cc1ccc(S(=O)(=O)N(OCc2ccccc2)C(C)C(=O)O)cc1 (stereo not given) | . | / | / | / | /
COc1ccc(OC)c(C(C(=O)NC2CCCCC2)N(C(=O)c2snc(C(N)=O)c2N)c2ccccc2OC)c1 (stereo not given) | . | / | / | / | /
CN(CCOc1ccc(Cl)cc1)C(=O)C1CCN(C(=O)c2ccc(Cl)cc2)CC1 | . | / | / | / | /
N#Cc1ccccc1NC(=O)CSc1nnc(-c2ccncc2)o1 | . | / | / | / | /
CCc1ccc(C(=O)NCc2cnn(C)c2)s1 | . | / | / | / | /
O=C(COC(=O)c1ccccn1)Nc1cccnc1Cl | . | / | / | / | /
COc1ccc(C(=O)C(OC(=O)c2ccccc2)c2ccccc2)cc1 (stereo not given) | -7 | . | . | . | .
CCOc1ccc(N(CC(=O)N2CC=C(c3ccccc3)CC2)S(=O)(=O)c2c(C)noc2C)cc1 | -8.6 | . | . | . | .
COC(=O)c1ccc(CN2CCCC(C(=O)c3ccccc3OC)C2)cc1 (stereo not given) | . | / | / | / | /
Cc1cc(C)c2oc(C(=O)Nc3ccc(S(=O)(=O)N4CCCC(C)C4)cc3)cc(=O)c2c1 (stereo not given) | . | . | / | / | /
Cc1ccccc1N(CC(=O)NC1CCCC1)C(=O)c1oc(C(C)(C)C)cc1C | . | / | / | / | /
O=C(O)C(C(O)c1ccc([N+](=O)[O-])cc1)[n+]1ccccc1 (stereo not given) | . | . | / | / | /
O=C(NC1CCC(C(=O)O)CC1)OCc1ccccc1 (stereo not given) | . | . | / | / | /
O=C(Nc1cc(C(F)(F)F)ccc1Cl)C(Sc1ccccn1)c1ccccc1 (stereo not given) | . | / | / | / | /
Cc1oc2ccc(OCc3ccccc3Cl)cc2c1C(=O)O | . | . | / | / | /
Cc1cccc(-c2noc(CN(C(=O)CCc3ccccc3)C(C)C)n2)c1 | -8 | . | -36.0% | -35.5% | -28.5% | KCNQ2 inh confirm=.
CC(C)CNC(=O)c1ccccc1N(Cc1ccccc1)S(C)(=O)=O | . | / | / | / | /
SMILES | KCNQ2 inh | KCNQ2 enhance | KCNQ2 block conf | KCNQ1 spec | CHO Tl ctr | others
COc1cc(NC(=O)COc2ccc(Cl)cc2)ccc1NC(=O)C(C)C | . | / | / | / | /
CCOc1ccc(NC(=O)CN(C)C(=O)CCCOc2ccc(Cl)c(C)c2)cc1OCC | . | / | / | / | /
O=C(/C=C/c1ccc([N+](=O)[O-])cc1)c1cccnc1 | -9.9 | . | . | . | .
COc1ccc(/C=C/C(=O)N(Cc2ccccc2)c2ccccn2)cc1OC | -7.71 | . | -17.5% | . | . | KCNQ2 inh confirm=+
CN(CC(=O)Nc1cccc(F)c1)C(=O)CSc1nc2ccccc2s1 | . | / | / | / | /
O=C(OCC#CCSc1nnc(-c2ccccc2)o1)c1cccs1 | . | / | / | / | /
NC(=O)C1CC(O)CN1c1nc(CN2CCOCC2)nc2scc(-c3ccccc3)c12 (stereo not given) | -8.89 | . | . | . | .
O=C(NCc1ccccc1)c1cccc(COc2ccccc2Cl)c1 | -11.5 | . | . | . | .
COc1ccc(CN(C)C(=O)C(Cc2ccccc2)NC(=O)c2ccccc2)c(OC)c1 (stereo not given) | -6.7 | . | -33% | . | . | KCNQ2 inh confirm=+
COc1ccc(NC(=O)CN2C(=O)NC3(CC(C)CC(C)(C)C3)C2=O)cc1S(=O)(=O)N1CCCCC1 (stereo not given) | -8.89 | . | . | . | .
Cc1ccc(OCC(=O)N(Cc2ccccc2)c2ccccn2)cc1 | -8.16 | . | . | . | .
O=C(COC(=O)Cc1cccc(C(F)(F)F)c1)Nc1ccccc1 | . | . | / | / | /
O=[N+]([O-])c1c(NCCO)cc(N2CCCCCC2)c2nonc12 | . | / | / | / | /

Screening data (PubChem)
